Source: ChEMBL document CHEMBL1157539, “Thousands of chemical starting points for antimalarial lead identification” (Nature, 2010)

Legend:
Format in all cases: functional
Plasmodium falciparum [1] = experiment: GSK_TCMDC: Inhibition of Plasmodium falciparum 3D7 in whole red blood cells, using parasite LDH activity as an index of growth. Test compounds present at 2uM
Plasmodium falciparum [2] = experiment: GSK_TCMDC: Inhibition of Plasmodium falciparum Dd2 in whole red blood cells, using parasite LDH activity as an index of growth. Test compounds present at 2uM
HepG2 = experiment: GSK_TCMDC: Percent inhibition of human HepG2 cell line. Test compounds present at 10uM.

SMILES	Inhibition (Plasmodium falciparum [1]) [%]	Inhibition (Plasmodium falciparum [2]) [%]	Inhibition (HepG2) [%]
CN1CCN(CC(=O)Nc2cccc(-c3ccc(-c4nc5cc(C(F)(F)F)ccc5[nH]4)s3)c2)CC1	100	95	36
N#CCCn1nc(-c2ccc(Cl)cc2)c2c(c1=O)CCCC2	94	32	0
Cc1ccc(NC(=N)Nc2ncccc2OCc2c(F)cccc2Cl)cc1	86	54	78
Cc1cccc2nc(-c3ccc(-c4ccc(CNCc5cnn(-c6ccccc6)n5)cc4)s3)[nH]c12.O=C(O)C(F)(F)F	97	48	16
Cc1cc(NC(=O)c2ccco2)ccc1OC1CCN(Cc2ccc(F)cc2)CC1.O=C(O)C(F)(F)F	96	93	4
C[C@@H]1CN(C(c2cccc(O)c2)c2cccc(C(=O)N(C)c3cccc(F)c3)c2)[C@@H](C)CN1C(c1cccc(O)c1)c1cccc(C(=O)N(C)c2cccc(F)c2)c1.Cl (stereo not given in full)	91	85	0
CC(Cc1ccc(OCCN2CCN(c3cccc(Cl)c3)CC2)cc1)NCC(O)c1cccc(Cl)c1.Cl (stereo not given)	93	91	48
Cc1ccc(-c2cc(C(=O)Nc3ccc(S(=O)(=O)N4CCCCC4C)cc3)n[nH]2)c(O)c1 (stereo not given)	100	99	37
COc1ccc(S(=O)(=O)N2CCC3(CC2)OCC(=O)NC3c2ccc(Cl)c(Cl)c2)cc1 (stereo not given)	91	44	0
CC(C)OC(=O)c1ccccc1S(N)(=O)=O	97	0	0
